# Test results reported in PubChem BioAssay AID493191 (Broad Institute, 2011).
# In all, about 1,300 compounds went through this assay and about 330 (25%) were called active. The list is a sample of the results. Results with a measured potency or affinity are listed apart. A number with no mark means an inactive call. How the calls were made is not given here.
# Assay: MALME3 melanoma cell viability loss, dose response, orthogonal assay for MITF inhibitor project, CellTiter-Glo, cherry-picked (AID 493191)
# Settings: CellTiter-Glo luminescence, 24 h; series mostly up to 35 µM; activity change, negative = inhibition: at the top concentration
row,Compound,"activity change, negative = inhibition [%]"
1,COc1ccc(C(=O)NCCSc2ccccc2C)cc1,-4.39
2,O=C(NCCSc1ccccc1)c1ccccc1F,-4.77
3,CN(C)CCCNc1nc2sc3c(c2c(=O)n1CCc1ccccc1)CCCCC3,-41.2
4,CC(C)(C)c1ccc(-c2cn(-c3ccc(Br)cc3)c3[n+]2CCCS3)cc1,-35.8
5,OCc1ccc(N=Nc2ccccc2)cc1,4.1
6,Oc1c(CN2CCCC2)cc(COCc2ccccc2)c2cccnc12,-30.5
7,CN(C)C1CCN(Cc2cc(COCc3ccccc3)c3cccnc3c2O)C1 (stereo not drawn),-30.3
8,COc1cccc(CNc2nc3ccccc3n2C)c1O,-9.88
9,COC(=O)c1c(NC(=O)c2nc3ccccc3s2)sc2c1CC(C)(C)NC2(C)C,-5.34
10,O=C1c2ccccc2CN1c1ccccc1,-4.28
11,CC(=O)Nc1ccc2c(c1)ncn2-c1ccccc1,1.87
12,O=C(NCc1csc(-c2cccs2)n1)C1CCC1,5.23
13,C/C(=N\NC(=O)C(C)Oc1ccc([N+](=O)[O-])cc1)c1ccccn1 (stereo not drawn),-25.6
14,CC(=O)N(C1CC(C)C(C#N)(C#N)C1(C#N)C#N)N(C)C (stereo not drawn),45.4
15,COc1ccccc1N1C(=O)N(C(C)=O)C2C1Nc1ccccc1N2C (stereo not drawn),-21
16,N#Cc1cnc2sc3ccccc3n2c1=N,-6.66
17,Cc1c(/C=C/C(=O)c2ccc(Cl)s2)cnn1C,1.68
18,Cc1c(C=O)c2cc(OCc3ccccc3)ccc2n1C,10.2
19,N#C/C(=C\C=C\c1ccccc1[N+](=O)[O-])C(=O)NCc1ccccc1,-15.7
20,N#C/C(=C\C=C\c1ccccc1[N+](=O)[O-])C(=O)NC1CCCCC1,-15.7

row,Compound,"activity change, negative = inhibition [%]"
1,Nc1ncnc(Sc2ncccn2)c1[N+](=O)[O-],14.4
2,CC(C)C(=O)Nc1ccc2nn(-c3ccc(F)cc3)nc2c1,1.91
3,CS(=O)(=O)N1CCN(c2nc3ccc(Cl)cc3s2)CC1,14.2
4,CCCN1CCC(NCc2cn(C)nc2-c2ccc(Oc3ccccc3)cc2)CC1,-33.6
5,CC(O)CNC(=O)C1CCN(Cc2ccc(OCc3ccccc3)cc2)CC1 (stereo not drawn),-0.748
6,Cc1ccccc1NC(=O)Cc1nc(COC(=O)c2ccc(S(C)(=O)=O)c([N+](=O)[O-])c2)cs1,-35.7
7,COC(=O)c1ccc(COc2ccc(C)cc2[N+](=O)[O-])o1,0.832
8,Cc1ccc(-c2n[nH]c(=O)c3ccccc23)cc1S(=O)(=O)NCC1CCCO1 (stereo not drawn),-3.9
9,C=CCNC(=O)Cn1nnc(-c2ccc(-c3ccc(OC)cc3)cc2)n1,-6.58
10,O=C(N/N=C/C=C/c1ccccc1)c1ccccn1,6.57
11,Cc1ccc(-c2cn3nc(C)c(C)nc3n2)cc1,-19.4
12,Cc1ccc2oc(Nc3nc(C)c(C)c(C)n3)nc2c1,-2.9
13,C=C1C(=O)C2=CC1CCC(=O)C1(C)CCC(OC(C)=O)C(C)(C)C1CC2O (stereo not drawn),-43.8
14,O=C(NC(=S)Nc1ccccn1)c1cccc([N+](=O)[O-])c1,-0.338
15,N/C(=N\OC(=O)c1ccccc1Cl)c1cccc([N+](=O)[O-])c1,3.35
16,CCOc1ccc2nc(C)cc(Nc3cccc([N+](=O)[O-])c3)c2c1,-64.2
17,COC(=O)c1ccc(Nc2cc(C)nc3ccc(C)cc23)cc1,-5.79
18,Clc1ccc(-c2c[n+](Cc3cccc(Cl)c3)c3n2CCC3)cc1,-3.77
19,O=c1c2ccccc2cnn1CCOc1ccccc1,-21.9
20,CS(=O)(=O)c1ccc(C(=O)OCC(=O)NCc2cccs2)cc1[N+](=O)[O-],-38.8

row,Compound,"activity change, negative = inhibition [%]"
1,O=[N+]([O-])c1cc(C(F)(F)F)ccc1NCCc1ccccn1,3.81
2,CS(=O)(=O)c1ccc2nc(NC(=O)c3ccccc3)sc2c1,-14
3,O=C(O)c1cccc(NC(=O)c2cccc(NC(=O)C3CCCO3)c2)c1 (stereo not drawn),2.35
4,Cc1ccc(C(=O)N/N=C\c2ccc([N+](=O)[O-])s2)cn1,-42.5
5,O=C(N/N=C/c1ccc([N+](=O)[O-])s1)c1ccccc1,-49.8
6,C=C1CCC[C@]2(C)C[C@H]3OC(=O)C(CN4CCCCC4CO)[C@H]3CC12 (stereo partly drawn),18
7,COc1cc(SC)ccc1C(=O)Nc1ncc(C)s1,-18.2
8,O=C(NCc1ccccc1)C(=O)Nc1cccc(C(=O)O)c1,3.68
9,CC(C)(C)c1cc(NCCCn2ccnc2)n2ncc(-c3ccccc3)c2n1,-26.9
10,Nc1ccc(-c2nc3c(Cl)cc(N)cc3[nH]2)cc1,7.31
11,Cc1c(C#N)c(O)n(CCO)c(=O)c1N=Nc1ccc2c(c1)COC2=O,-14.4
12,CCN(CC)c1ccc(/C=N/NC(=O)c2cccc(S(=O)(=O)N3CCOCC3)c2)c(O)c1,-15.7
13,CCSc1nnc(NC(=O)C2CCCCC2)s1,6.64
14,O=C(CCl)N(c1ccccc1)c1c[nH]c2ccccc12,-41.4
15,O=C(CCl)N(Cc1cc(=O)[nH]c2ccccc12)c1ccccc1,-29.2
16,Clc1cccc(-c2nc(-c3ccccn3)no2)c1,-33.8
17,Fc1ccccc1-c1nc(-c2ccncc2)no1,-6.62
18,Clc1ccccc1CSc1nnc(-c2ccncc2)o1,-8.1
